TDP1 inh: qHTS Assay for Inhibitors of Tyrosyl-DNA Phosphodiesterase (TDP1). Tyrosyl-DNA phosphodiesterase 1 (Homo sapiens), Q9NUW8. recombinant TDP1, AlphaScreen DNA substrate cleavage. Potency, µM (titrated, usually from 130 µM), for inactives: at the top dose activity change, negative = inhibition, most hits filed as inhibitors. 350,000 tested, 0.28% active. AID 485290, 2010; also: potency is read from the fitted curve at half-maximal effect; % is scaled to controls: 0 for no effect and ±100 for the full control effect; nearly all actives have a fitted effect of over 40% in size
Target sequence (Q9NUW8 whole entry, looked up): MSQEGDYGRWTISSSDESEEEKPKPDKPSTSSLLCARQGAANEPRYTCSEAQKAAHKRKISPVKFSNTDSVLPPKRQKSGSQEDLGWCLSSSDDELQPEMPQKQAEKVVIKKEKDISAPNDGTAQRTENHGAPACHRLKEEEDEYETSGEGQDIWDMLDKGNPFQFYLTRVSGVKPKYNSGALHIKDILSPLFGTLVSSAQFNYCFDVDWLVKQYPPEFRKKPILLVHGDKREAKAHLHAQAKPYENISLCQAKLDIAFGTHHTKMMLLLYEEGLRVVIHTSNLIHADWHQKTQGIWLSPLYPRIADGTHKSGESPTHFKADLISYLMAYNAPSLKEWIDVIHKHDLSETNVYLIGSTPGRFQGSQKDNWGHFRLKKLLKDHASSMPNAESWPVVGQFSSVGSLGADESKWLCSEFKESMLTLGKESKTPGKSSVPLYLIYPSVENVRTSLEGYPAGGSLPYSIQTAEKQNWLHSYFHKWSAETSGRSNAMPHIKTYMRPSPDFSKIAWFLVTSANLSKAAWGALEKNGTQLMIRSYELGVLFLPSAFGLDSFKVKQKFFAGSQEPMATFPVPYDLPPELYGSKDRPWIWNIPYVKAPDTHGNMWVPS
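Recombinant human Tdp1 (E. coli-expressed, 1 nM final) preincubated with compounds 15 min at room temperature, then 5'-biotin/3'-phosphotyrosine-FITC DNA substrate (15 nM final) added for 5 min. AlphaScreen beads (10 ug/ml final) added 10 min; cleavage lowers signal.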
uPA generation: qHTS for Inhibitors of Cell Surface uPA Generation; 330,000 tested, 0.31% active; AID 540303, 2011; Potency, µM (series often up to 38.3 µM), for inactives: at the top dose activity change, negative = inhibition, most hits filed as inhibitors; cell surface uPA generation assay, qHTS; active = well fitted inhibition curve with a large enough effect; inconclusive = small, poorly fitted or top-dose-only effect; inactive = no such curve, though single readings can be large or run the other way; tested in mouse RAW 264.7 cells; also: potency is read from the fitted curve at half-maximal effect; % is scaled to controls: 0 for no effect and ±100 for the full control effect; nearly all actives have a fitted effect of over 55% in size
TDP1 cell noCPT: qHTS for Inhibitors of human tyrosyl-DNA phosphodiesterase 1 (TDP1): qHTS in cells in absence of CPT. DT40 Tdp1-/- hTDP1 cells, no CPT, ATP luminescence, 48 h. 420,000 tested, 15% active. Potency, µM (titrated, usually from 46.2 µM), without a hit: at the top dose activity change, negative = growth inhibition, most hits filed as inhibitors; also: potency is read from the fitted curve at half-maximal effect; % is scaled to controls: 0 for no effect and ±100 for the full control effect; nearly all actives have a fitted effect of over 55% in size
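DT40 Tdp1-/-;hTDP1 cells, no CPT (DMSO vehicle only), 400 cells/well; compounds pin-transferred; ≥48 hr, 37 °C; CellTiter-Glo 30 min RT dark, luminescence read.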
TDP1 cell CPT: qHTS for Inhibitors of human tyrosyl-DNA phosphodiesterase 1 (TDP1): qHTS in cells in presence of CPT | AID 686979, 2013 | chicken DT40 Tdp1-/-;hTDP1 cells + 20 nM CPT, ATP luminescence, 48 h | Potency, µM (titrated, usually from 46.2 µM), inactives show top-dose activity change, negative = growth inhibition, actives largely listed as inhibitors | 420,000 tested, 12% active; also: potency is read from the fitted curve at half-maximal effect; % is scaled to controls: 0 for no effect and ±100 for the full control effect; nearly all actives have a fitted effect of over 55% in size
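Chicken DT40 Tdp1-/- cells complemented with human TDP1, 400 cells/well, exposed to compounds plus 20 nM camptothecin for at least 48 h at 37 C; viability read as ATP content by CellTiter-Glo luminescence.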
miR-21 act: qHTS Assay for Modulators of miRNAs and/orActivators of miR-21; Potency, µM (doses to about 38.3 µM), for the others: at the top dose activity change, positive = activation, most hits filed as activators; 340,000 tested, under 10 active; HeLa miR-21 FLuc reporter, luciferase, 48 h;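 also: % of control where 0% means no effect; miR-21 action dims this reporter so a rising signal means less miR-21 action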
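Compounds were titrated across several concentrations (up to approximately 40 uM) and incubated 48 hours with HeLa miR-21-FLuc reporter cells (miR-21 target sequence downstream of FLuc, endogenous miR-21). Readout was firefly luciferase luminescence after lytic detection reagent.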
Numbers without * were called inactive; ? = inconclusive; . = no result given; [ ] = dose if it differs, or a comment. A selection: hits, their analogues and other compounds. The true share with any hit is near 16%. Unless noted, calls follow the shape of the dose curve; as a rule, active = well fitted curve in the direction sought with a large enough effect; inconclusive = small, poorly fitted or top-dose-only effect, or another doubt; inactive = no such curve, though single readings can be large; an effect the other way counts as inactive or inconclusive.

SMILES	TDP1 inh	uPA generation	TDP1 cell noCPT	TDP1 cell CPT	miR-21 act
CCCCn1c(CNC(=O)C23CC4CC(CC(C4)C2)C3)nnc1SCC(=O)Nc1ccc(F)cc1	3%	.	?	?	9%
COc1ccc(NC(=O)NC2COc3ccccc3C2)cc1Cl (configuration not stated)	5%	.	-14%	-25%	-30%
COc1cc(OC)c(NC(=O)C(CC(C)C)N2Cc3ccccc3C2=O)cc1Cl (configuration not stated)	1%	.	?	15µM*	5%
COC(=O)c1ccc(CC(=O)c2ccc(O)cc2O)o1	6%	-2%	?	?	13%
C/C(=N\Nc1nc2ccccc2[nH]1)c1ccc2c(c1)OCO2	8%	-11%	26µM*	15µM*	-13%
CC1(C)CC(=O)C(CSC(=O)c2ccccc2)C(=O)C1	.	.	13µM*	13µM*	.
O=C(Nc1cccc(C(F)(F)F)c1)Nc1nnc(N2CCCCCC2)s1	3%	.	5.8µM*	?	3%
Cc1noc(C(=O)N2CC3(C)CC2CC(C)(C)C3)c1Cl (configuration not stated)	-1%	-12%	18µM*	?	0%
COc1cc(OC)c(OC)cc1/C=C/c1nc2ccccc2o1	.	.	13µM*	?	.
COc1ccc(CN2CCCC(N3CCN(c4cccc(Cl)c4)CC3)C2)cc1OC (configuration not stated)	.	-8%	23µM*	?	12%
COc1ccc(OC)c(S(=O)(=O)NCC(c2ccc3c(c2)OCO3)N2CCOCC2)c1 (configuration not stated)	.	-1%	0%	-5%	.
CC(C)CNC(=O)COC(=O)c1c2c(nc3ccccc13)CCC2	0%	0%	?	3%	12%
Cc1ccc(CNC(=O)CCc2ccccc2)cc1	0%	4%	-1%	-8%	-13%
COC(=O)C1=NNC2(c3ccc(Cl)cc3)C(=O)N(c3ccc(Cl)cc3)C(=O)C12 (configuration not stated)	1%	1%	5%	3%	-2%
Nc1nc(-c2ccccn2)nc(N)c1Cc1c(F)cccc1Cl	12%	-17%	1.5µM*	1.8µM*	12%
Cc1c(C(=O)NCc2ccccc2Cl)sc2nc3n(c(=O)c12)CCCCC3	10%	.	26µM*	?	-10%
Cn1c(Oc2cccc(Cl)c2)nc2c1c(=O)n(Cc1ccccc1Cl)c(=O)n2C	.	.	-27%	-20%	-3%
COc1ccccc1/C=C/C(=O)OCC(=O)Nc1ccc2c(c1)OCCO2	0%[56.1 µM]	-1%	4%	2%	.
COc1cccc(C(=O)Nc2nnc(S(=O)(=O)N3CCCc4ccccc43)s2)c1	5%	.	?	?	0%
Cc1nn(-c2ccccc2)c(Cl)c1/C=N/NC(N)=O	-3%	2%	-12%	2%	-73%
CCOC(=O)N1CCN(C(=O)c2oc3ccc(S(=O)(=O)N4CCOCC4)cc3c2C)CC1	-4%	5%	-27%	-6%	21%
C[C@@H](NCCCn1cnc2c(OCc3ccccc3)ncnc21)c1cccc2ccccc12	.	-11%	16µM*	?	.
Cc1ccc(NC(=O)COC(=O)C2(C)CC2(Cl)Cl)cc1S(=O)(=O)N1CCOCC1 (configuration not stated)	1%	1%	23µM*	21µM*	.
COc1ccccc1Cc1c(-c2ccc(Cl)cc2)nc2c(Cl)cc(C(F)(F)F)cn12	.	.	-10%	-12%	.
CCn1c(SCC(=O)c2c(N)n(C3CC3)c(=O)[nH]c2=O)nc2cc(S(N)(=O)=O)ccc21	-3%	0%	-5%	-20%	.
SMILES	TDP1 inh	uPA generation	TDP1 cell noCPT	TDP1 cell CPT	miR-21 act
Cn1cc(-c2nc3cnc(N4CCOCC4)nc3n(C3CC3)c2=O)c2ccccc21	.	.	-6%	-4%	.
COc1ccc(S(=O)(=O)N2CCCCC2)cc1NC(=O)c1ccc(N2CCCC2=O)cc1	10%	5%	-1%	-19%	.
COc1ccccc1NC(=O)/C=C\c1ccco1	.	-11%	-28%	?	-45%
Cc1ccc(Cl)cc1NC(=O)Cn1nnc2sc3c(c2c1=O)CCC(C(C)(C)C)C3 (configuration not stated)	2%	.	4.1µM*	7.3µM*	1%
CN1CCN(C(=O)CN(C)S(=O)(=O)c2ccc3ccccc3c2)CC1	-6%	-7%	-25%	18%	0%
O=[N+]([O-])c1cc(S(=O)(=O)Nc2ccccc2)ccc1N1CCN(c2ccccc2)CC1	7%	-4%	?	?	17%
Cc1ccc([C@H]2C[C@@H](O)[C@H](n3cc(C4CC4)nn3)CN2C(=O)c2cccs2)cc1	.	.	21µM*	?	.
Cc1ccc(NC(=O)c2cc(S(=O)(=O)NCCC3=CCCCC3)ccc2F)cc1F	0%	-5%	16µM*	?	15%
Cc1cc(C)c(OCCn2ccnc2)c(C)c1	.	?	5.2µM*	6.5µM*	18%
COc1ccc(N=Nc2ccc(CO)cc2)cc1	.	-22%	-4%	-10%	.
Cn1c(O)c(C2=c3ccccc3=NC2=O)[nH]c1=S	0%	8%	-23%	-20%	11%
O=C(Nc1cc(Cl)cc(Cl)c1)c1ccc(F)c(S(=O)(=O)N2CCN(c3ccccc3F)CC2)c1	0%	.	7.3µM*	5.8µM*	-7%
CCCN1CCN(S(=O)(=O)c2cn(C)nc2C)CC1	3%	-2%	12%	-1%	-5%
O=C(c1cccc(S(=O)(=O)N2CCCCC2)c1)N(CCc1ccccc1)Cc1ccccc1	-10%[0.505 µM]	-4%	?	18µM*	.
CCSc1nc(-c2ccccc2F)nc2c1Cc1c(CO)cnc(C)c1O2	5%	.	-25%	-14%	-5%
Oc1ccc(N=Nc2n[nH]c(-c3ccc(Cl)cc3)n2)cc1	13%	-26%	16µM*	?	-25%
COc1cc(C2Nc3cccc4cccc(c34)N2)ccc1O	9%	2%	?	?	-3%
COC(=O)C1=CN(Cc2ccc(OC)cc2)C=C(C(=O)OC)C1c1ccsc1	.	7%	?	21µM*	3%
COc1ccc2c(C)cc(SCC(=O)NC3CCCC3)nc2c1	0%	-35%	?	-24%	.
COc1cc(NC(=O)Nc2nnc(N3CCCCC3)s2)cc(OC)c1	9%	.	?	?	11%
COc1cc(C=NOC(=O)Nc2ccccc2)cc(OC)c1OC	.	-1%	-5%	22%	.

Compound activity deposited in PubChem by National Center for Advancing Translational Sciences (NCATS).
